Each structure is given as a SMILES string.

Test [1] deals with Glycogen synthase kinase-3 beta (Homo sapiens) (UniProt P49841). The following applies: at 1 µM.
The target of test [2] is Homeodomain-interacting protein kinase 1 (Homo sapiens) (UniProt Q86Z02). The following applies: at 0.1 µM.
Test [3] has the same target. The following applies: at 1 µM.
The target of test [4] is T1, Homeodomain-interacting protein kinase 4 (Homo sapiens) (UniProt Q8NE63).
T1 sequence (whole entry): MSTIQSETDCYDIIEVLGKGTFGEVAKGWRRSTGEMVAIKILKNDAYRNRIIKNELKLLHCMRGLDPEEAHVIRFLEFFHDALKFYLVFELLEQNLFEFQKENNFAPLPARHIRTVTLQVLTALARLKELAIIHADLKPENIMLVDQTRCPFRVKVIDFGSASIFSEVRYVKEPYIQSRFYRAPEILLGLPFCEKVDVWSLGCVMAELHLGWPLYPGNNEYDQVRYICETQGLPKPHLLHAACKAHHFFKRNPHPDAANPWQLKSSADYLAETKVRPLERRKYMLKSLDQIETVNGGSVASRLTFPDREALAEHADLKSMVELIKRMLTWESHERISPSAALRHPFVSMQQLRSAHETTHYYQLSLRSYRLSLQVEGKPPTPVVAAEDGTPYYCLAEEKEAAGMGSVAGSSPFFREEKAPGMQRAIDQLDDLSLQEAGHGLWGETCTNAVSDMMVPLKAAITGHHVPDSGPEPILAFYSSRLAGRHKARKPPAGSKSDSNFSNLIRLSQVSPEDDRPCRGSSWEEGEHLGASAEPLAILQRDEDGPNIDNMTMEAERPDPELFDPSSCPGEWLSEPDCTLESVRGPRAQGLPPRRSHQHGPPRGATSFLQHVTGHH
The settings on record: at 0.1 µM.

In test [5] the target is T1, Homeodomain-interacting protein kinase 4 (Homo sapiens). The settings on record: at 1 µM.
Test [6] has as its target Mitogen-activated protein kinase 9 (Homo sapiens) (UniProt P45984). The following applies: at 0.1 µM.
Test [7] has the same target. The following applies: at 1 µM.
Test [8] addresses Mitogen-activated protein kinase 1 (Homo sapiens) (UniProt P28482). The following applies: at 0.1 µM.
Test [9] shares this target. The following applies: at 1 µM.
Test [10] concerns the target Mitogen-activated protein kinase 3 (Homo sapiens) (UniProt P27361). The settings on record: at 0.1 µM.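 Note: each value is a mean inhibition figure.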

Sequence of Mitogen-activated protein kinase 1 (Homo sapiens) (P28482 whole entry): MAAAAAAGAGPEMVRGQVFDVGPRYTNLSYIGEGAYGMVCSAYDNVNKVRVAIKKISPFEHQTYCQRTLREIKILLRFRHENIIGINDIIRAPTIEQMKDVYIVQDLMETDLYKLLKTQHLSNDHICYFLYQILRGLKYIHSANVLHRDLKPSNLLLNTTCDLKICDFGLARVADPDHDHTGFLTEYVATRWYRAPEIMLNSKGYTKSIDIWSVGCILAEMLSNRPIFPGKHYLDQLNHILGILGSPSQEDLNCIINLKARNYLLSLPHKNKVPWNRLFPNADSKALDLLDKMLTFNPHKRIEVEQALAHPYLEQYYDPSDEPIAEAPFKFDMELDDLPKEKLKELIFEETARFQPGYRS
Sequence of Homeodomain-interacting protein kinase 1 (Homo sapiens) (Q86Z02 whole entry, looked up): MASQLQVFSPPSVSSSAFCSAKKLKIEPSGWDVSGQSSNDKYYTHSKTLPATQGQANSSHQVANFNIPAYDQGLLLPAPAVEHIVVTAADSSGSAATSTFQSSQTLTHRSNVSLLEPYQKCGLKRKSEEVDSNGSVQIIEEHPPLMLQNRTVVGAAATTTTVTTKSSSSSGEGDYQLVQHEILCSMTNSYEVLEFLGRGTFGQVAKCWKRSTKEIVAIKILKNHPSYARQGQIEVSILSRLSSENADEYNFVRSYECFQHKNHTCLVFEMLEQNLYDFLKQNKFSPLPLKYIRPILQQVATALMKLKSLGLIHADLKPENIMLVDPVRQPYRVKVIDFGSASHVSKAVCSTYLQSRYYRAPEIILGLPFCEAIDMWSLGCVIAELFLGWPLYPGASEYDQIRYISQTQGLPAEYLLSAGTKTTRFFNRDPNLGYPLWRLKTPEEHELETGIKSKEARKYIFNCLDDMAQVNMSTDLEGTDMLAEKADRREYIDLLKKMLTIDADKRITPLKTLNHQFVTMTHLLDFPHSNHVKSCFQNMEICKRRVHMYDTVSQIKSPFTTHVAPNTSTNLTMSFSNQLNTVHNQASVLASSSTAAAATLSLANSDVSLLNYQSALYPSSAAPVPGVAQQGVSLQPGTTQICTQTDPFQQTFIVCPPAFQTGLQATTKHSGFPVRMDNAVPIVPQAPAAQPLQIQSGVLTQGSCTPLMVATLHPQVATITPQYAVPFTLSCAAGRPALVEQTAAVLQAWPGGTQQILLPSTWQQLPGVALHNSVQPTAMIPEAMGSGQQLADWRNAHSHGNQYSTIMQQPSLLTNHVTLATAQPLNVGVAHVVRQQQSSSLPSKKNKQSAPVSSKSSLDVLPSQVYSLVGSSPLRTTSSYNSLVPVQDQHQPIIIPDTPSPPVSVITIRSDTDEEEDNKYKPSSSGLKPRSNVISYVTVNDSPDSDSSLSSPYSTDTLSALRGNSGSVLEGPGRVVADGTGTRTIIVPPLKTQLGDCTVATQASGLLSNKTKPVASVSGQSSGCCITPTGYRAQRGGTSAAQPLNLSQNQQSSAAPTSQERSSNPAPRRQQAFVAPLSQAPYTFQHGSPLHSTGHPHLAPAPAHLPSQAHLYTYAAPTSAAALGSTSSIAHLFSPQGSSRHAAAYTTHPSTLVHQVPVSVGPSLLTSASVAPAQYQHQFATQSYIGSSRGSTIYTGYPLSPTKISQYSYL
Sequence of Mitogen-activated protein kinase 3 (Homo sapiens) (P27361 whole entry): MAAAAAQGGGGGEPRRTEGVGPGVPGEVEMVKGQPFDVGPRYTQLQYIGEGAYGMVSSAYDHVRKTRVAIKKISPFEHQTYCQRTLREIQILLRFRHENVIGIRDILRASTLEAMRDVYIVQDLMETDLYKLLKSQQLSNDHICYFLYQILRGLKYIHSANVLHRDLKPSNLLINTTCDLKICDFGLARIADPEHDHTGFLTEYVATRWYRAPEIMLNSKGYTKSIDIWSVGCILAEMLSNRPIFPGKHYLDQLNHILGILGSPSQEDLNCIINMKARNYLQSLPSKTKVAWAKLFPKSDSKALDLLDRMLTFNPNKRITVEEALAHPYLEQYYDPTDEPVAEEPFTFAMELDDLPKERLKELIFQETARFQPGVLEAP
Sequence of Glycogen synthase kinase-3 beta (Homo sapiens) (P49841 whole entry, looked up): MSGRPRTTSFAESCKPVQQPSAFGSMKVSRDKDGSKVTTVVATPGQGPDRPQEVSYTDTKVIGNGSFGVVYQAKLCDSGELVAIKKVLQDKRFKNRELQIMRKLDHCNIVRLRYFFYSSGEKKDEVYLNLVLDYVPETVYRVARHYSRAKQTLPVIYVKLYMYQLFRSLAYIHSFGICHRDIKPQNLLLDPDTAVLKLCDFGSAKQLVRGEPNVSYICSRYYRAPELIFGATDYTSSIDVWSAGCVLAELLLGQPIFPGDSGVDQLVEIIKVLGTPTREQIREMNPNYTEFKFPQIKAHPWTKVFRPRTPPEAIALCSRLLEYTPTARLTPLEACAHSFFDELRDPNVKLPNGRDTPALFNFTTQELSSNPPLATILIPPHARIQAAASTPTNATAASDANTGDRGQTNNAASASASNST
Sequence of Mitogen-activated protein kinase 9 (Homo sapiens) (P45984 whole entry, looked up): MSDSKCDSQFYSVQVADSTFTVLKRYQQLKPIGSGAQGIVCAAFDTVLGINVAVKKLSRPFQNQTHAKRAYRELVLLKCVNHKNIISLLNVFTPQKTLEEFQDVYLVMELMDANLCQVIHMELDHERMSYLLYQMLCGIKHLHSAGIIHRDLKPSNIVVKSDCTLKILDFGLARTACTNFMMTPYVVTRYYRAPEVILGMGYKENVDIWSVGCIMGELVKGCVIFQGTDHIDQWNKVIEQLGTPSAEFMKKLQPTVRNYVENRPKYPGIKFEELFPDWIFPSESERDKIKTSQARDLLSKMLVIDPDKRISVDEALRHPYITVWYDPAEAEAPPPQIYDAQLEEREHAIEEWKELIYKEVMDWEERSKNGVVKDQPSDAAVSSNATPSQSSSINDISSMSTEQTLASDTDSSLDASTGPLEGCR

On to `CC(C)c1ccc(Nc2nccc(-c3cnn4ncccc34)n2)cc1`, for which the inhibition in [1] stood at 75.4%; in [2], 57.9%; in [3], 87.8%; in test [4], 11.2%; in [5], 50.6%; in test [6], 5.25%. Moreover, the inhibition in [7] was 27%; in [8], 3.14%; in test [9], 9.29%; in test [10], 0.92%.

For the compound `COc1cc2ncnc(Nc3ccc(C)c(O)c3)c2cc1OC`, the inhibition is 11.2% in [1]; 2.85% in [2]; 2.79% in test [3]; 3.31% in test [4]; 9.35% in test [5]; 4.57% in test [6]. The inhibition in test [7] was 5.02%; in test [8], 5.5%; in test [9], 7.98%; in test [10] it was 4.96%.

For the compound `CCn1c(-c2nonc2N)nc2c(C#CC(C)(C)O)nc(OCCNC)cc21`, the inhibition in test [1] is 46.8%; in test [2] it was -1.59%; in test [3], 7.86%; in test [4] it was 0.33%; in test [5], 1.92%; in [6] it was 3.85%. Moreover, the inhibition in test [7] was found to be 2.84%; in test [8], 5.46%; in test [9], 5.18%; in test [10], 3.73%.

For the compound `CS(=O)(=O)CCNCc1nc(-c2ccc3ncnc(Nc4ccc(OCc5cccc(C(F)(F)F)c5)cc4)c3c2)cs1`, the inhibition in test [1] was 4.85%; in [2], -1.73%; in test [3], 0.09%; in test [4], -0.35%; in test [5] it was 0.46%; in test [6], 2.97%. The inhibition in test [7] was 6.45%; in [8], 1.69%; in test [9], 1.79%; in test [10] it was 2.89%.

For the compound `CCOc1nccc2c1nc(-c1nonc1N)n2CC`, the inhibition in [1] stood at 11.9%; in [2], 5.35%; in test [3], 9.39%; in test [4], 6.7%; in test [5], 12.2%; in test [6] it was 1.55%. The inhibition in [7] was determined as 1.43%; in [8], 4.78%; in test [9], 4.07%; in test [10] it was 5.64%.

`COC(=O)Nc1nc2cc(Oc3ccc(NC(=O)Nc4cccc(Br)c4)cc3)ccc2[nH]1`: the inhibition was 6.86% in test [1]; -0.71% in test [2]; 2.41% in test [3]; 8.37% in test [4]; 19.5% in [5]; 3.12% in test [6]. Further, the inhibition in [7] was 4.83%; in test [8], 2.82%; in test [9], 2.49%; in test [10], 2.94%.

As for `Cc1ccc2c(c1)/C(=N/Nc1ccc(S(N)(=O)=O)cc1)C(=O)N2`, the inhibition in test [1] was 23.7%; in test [2] it was -4.8%; in test [3], 0%; in test [4], -2.11%; in test [5], -0.65%; in test [6], 2.38%. Moreover, the inhibition was 1.49% in test [7], -0.67% in test [8], 2.7% in [9] and 2.34% in test [10].

As for `NS(=O)(=O)c1cccc(Nc2cc(-c3ccc(F)cc3)n[nH]2)c1`, the inhibition came out at 9.59% in test [1]; 2.17% in [2]; 7.35% in [3]; 1.27% in test [4]; 6.82% in test [5]; 1.28% in test [6]. Besides, the inhibition in test [7] is 4.86%; in test [8], 4.24%; in test [9], 3.83%; in test [10], 4.14%.

Take `Cc1ccc2c(-c3ccnc(Nc4ccc5c(c4)OCCO5)n3)c(-c3ccc(C(F)(F)F)cc3)nn2n1`: the inhibition in test [1] was 10.2%; in test [2] it was -4.36%; in test [3] it was 0.03%; in test [4], -0.51%; in [5], -0.85%; in test [6], -0.33%. In addition, the inhibition in test [7] worked out at 4.2%; in test [8], 1.99%; in test [9], 2.01%; in test [10], 2.57%.

As for `O=S(=O)(CCOCc1ccc(-c2ccc3ncnc(Nc4ccc(OCc5cccc(F)c5)c(Cl)c4)c3c2)o1)c1ccccc1`, the inhibition in [1] is 5.91%; in test [2], -2.8%; in test [3], 2.64%; in test [4], 2.22%; in test [5], 5.69%; in test [6], 0.13%. For the same compound, the inhibition in test [7] came out at 0.74%; in test [8] it was 2.68%; in [9], 3.54%; in test [10], 3.68%.

Consider `NC(=O)c1sc(-n2cnc3ccccc32)cc1OCc1ccccc1Br`, for which the inhibition in test [1] is 11.8%; in test [2] it was -1.6%; in test [3], 7.12%; in test [4] it was 0.95%; in test [5], 7.54%; in [6], 4.13%. In addition, the inhibition in [7] was found to be 6%; in [8] it was 3.31%; in test [9] it was 5.56%; in [10], 1.19%.

`C[C@@H](Oc1cc(-n2cnc3ccc(OCC4CCN(C)CC4)cc32)sc1C(N)=O)c1ccccc1C(F)(F)F`: the inhibition in test [1] was 2.74%; in [2], -3.51%; in [3] it was 9.66%; in test [4], 4.86%; in test [5], 32.3%; in test [6], -0.81%. Also, the inhibition in [7] is -1.11%; in [8], 0.24%; in test [9], 0.02%; in test [10], -1.53%.

On to `Cc1ccc(O)cc1Nc1ccnc2ccc(S(C)(=O)=O)cc12`, for which the inhibition in test [1] is 3.47%; in test [2], -0.12%; in test [3], 1.59%; in test [4] it was 2.64%; in test [5], 8.27%; in test [6] it was 4.77%. In addition, the inhibition worked out at 5.22% in [7], 5.91% in test [8], 5.63% in [9] and 5.26% in [10].

In the case of `COc1cc(Nc2nccc(-c3cnn4ncccc34)n2)cc(OC)c1`, the inhibition in [1] was 89.9%; in test [2], 86.8%; in test [3], 93.7%; in [4], 30.6%; in test [5], 76.3%; in test [6], 10.4%. Also, the inhibition in test [7] worked out at 48.1%; in test [8], 2.31%; in [9], 19.7%; in [10], 2.46%.

For `CCS(=O)(=O)c1ccc(OC)c(Nc2ncc(-c3cccc(OC)c3)o2)c1`, the inhibition turned out to be 11.2% in [1]; 7.9% in [2]; 48.3% in test [3]; 19.5% in [4]; 65.7% in test [5]; 3.19% in [6]. In addition, the inhibition in test [7] was 6.62%; in test [8], 1.59%; in test [9] it was 1.18%; in test [10], -0.18%.

For the compound `NC(=O)c1cccc(Nc2nccc(Nc3cccc(F)c3)n2)c1`, the inhibition in [1] was 15.8%; in test [2] it was -3.17%; in test [3] it was 5.3%; in [4] it was 0.35%; in test [5], 8.46%; in test [6] it was 0.09%. Moreover, the inhibition in test [7] was 8.39%; in test [8], 0.99%; in [9] it was 2.19%; in test [10] it was -0.06%.

In the case of `c1ccc(Nc2ncc(-c3ccccc3)o2)cc1`, the inhibition in [1] was 13.3%; in test [2], -2.56%; in [3], 3.15%; in test [4], 1.19%; in test [5] it was 6.31%; in test [6] it was 6.78%. Moreover, the inhibition in test [7] is 12.9%; in test [8], 6.94%; in [9], 7.41%; in [10], 6.5%.

On to `NS(=O)(=O)c1cccc(-c2cc3ccncc3cc2OCc2ccccc2)c1`, for which the inhibition in test [1] worked out at 3.55%; in test [2], 1.1%; in [3] it was 6.53%; in test [4], 1.76%; in test [5], 8.61%; in [6], 0.94%. For the same compound, the inhibition in test [7] turned out to be 3.75%; in test [8], 4.71%; in test [9] it was 5.84%; in test [10], 4.25%.

Turning to `NS(=O)(=O)c1ccc(-c2cc3ccncc3cc2OCc2ccccc2)cc1`, the inhibition turned out to be 3.98% in [1]; 1.69% in test [2]; 4.62% in [3]; 3.58% in test [4]; 6.62% in test [5]; 3.39% in [6]. Also, the inhibition in test [7] is 6.21%; in [8] it was 5.32%; in test [9] it was 3.37%; in [10], 4.03%.

Consider `CCS(=O)(=O)c1ccc(OC)c(Nc2nccc(N(C)c3ccc4c(C)n[nH]c4c3)n2)c1`, for which the inhibition in [1] was 1.7%; in [2], -2.02%; in [3] it was 1.03%; in [4], 0.52%; in [5], 1.15%; in [6] it was 3.79%. In addition, the inhibition worked out at 2.08% in test [7], 5.51% in [8], 5.64% in test [9] and 4.15% in test [10].

The term inhibition denotes the relative decrease from the control value, in per cent.

Values taken from ChEMBL document CHEMBL1961873, “Compounds: GSK PKIS; Assays: Nanosyn kinase panel” (2012).
